The panel holds about 79,000 compounds, 15% with a hit somewhere; the sample as a whole holds those more often. Values without a mark were called inactive. The source made the active and inactive calls. Rule as the data show it: active = growth inhibition above about 70%; inactive = the rest.
Experiments:
[1] = NCI Yeast Anticancer Drug Screen. Data for the rad50 strain (AID 155);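 also: 0% = growth of vehicle-only cultures of the same strain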; details: S. cerevisiae rad50 strain growth inhibition; at 50.0 µM; stronger effect = higher value
Method in brief: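 Readout: growth inhibition relative to vehicle-treated cultures. Compound exposure was carried out in a genetically defined yeast strain deficient in DNA damage repair.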

[2] = NCI Yeast Anticancer Drug Screen. Data for the mec2-1 strain (AID 157); details: S. cerevisiae mec2-1 strain, at 50.0 µM, stronger effect = higher value
Method in brief: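 Cells of the genetically defined mec2-1 yeast strain are incubated with test compound. Inhibition of growth is calculated against vehicle-treated controls.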

[3] = NCI Yeast Anticancer Drug Screen. Data for the cln2 rad14 strain (AID 165);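 also: 0% = growth equal to vehicle treated cultures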; details: S. cerevisiae cln2 rad14 strain, at 50.0 µM, stronger effect = higher value
Method in brief: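 The screen exposed genetically defined yeast (cln2 rad14) to test compounds and scored growth inhibition relative to vehicle-treated controls.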

[4] = NCI Yeast Anticancer Drug Screen. Data for the bub3 strain (AID 167); details: S. cerevisiae bub3 mutant strain, at 50.0 µM, stronger effect = higher value
Method in brief: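 Readout: yeast growth inhibition, expressed relative to vehicle-only wells. The test organism is a mutant strain from a panel with lesions in DNA repair or checkpoint genes.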

[5] = NCI Yeast Anticancer Drug Screen. Data for the mlh1 rad18 strain (AID 175); details: S. cerevisiae mlh1 rad18 strain growth inhibition; at 50.0 µM; stronger effect = higher value
Method in brief: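 Compound-treated yeast growth, normalised to vehicle controls. Strain bears defined DNA repair mutations.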

[6] = NCI Yeast Anticancer Drug Screen. Data for the sgs1 mgt1 strain (AID 161);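 also: 0% = growth of cultures given vehicle only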; details: S. cerevisiae sgs1 mgt1 strain, at 50.0 µM, stronger effect = higher value
Method in brief: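 Genetically altered yeast, compound exposure, growth inhibition relative to vehicle.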

| SMILES | growth inhibition [1] | growth inhibition [2] | growth inhibition [3] | growth inhibition [4] | growth inhibition [5] | growth inhibition [6] [%] |
| --- | --- | --- | --- | --- | --- | --- |
| CCc1cc(-c2ccc(OC)cc2)c(C#N)c(=S)n1C1OC(CO)C(O)C(O)C1O (centres undefined) | 4.9% | -3.5% | 0.7% | 3.35% | 7.7% |  |
| O=C(NC(CO)C(=O)O)c1ccccc1 (centres undefined) | 6.65% | -14.2% | -44.5% | -18.9% | -12.9% |  |
| COc1ccc(-c2nnc(CCCCCCCCc3nnc(-c4ccc(OC)cc4)n3N)n2N)cc1 | -8.05% | -23.9% | 0.8% | -2.7% | -1% |  |
| CCCCC(CC)(CC(=O)O)CC(=O)O | 10.4% | 9.85% | -14.8% | 7.85% | 7.1% |  |
| CCC(CC)C1CC[N-]CC1.CCC(CC)C1CC[N-]CC1.CCC(CC)C1CC[N-]CC1.CCC(CC)C1CC[N-]CC1.N#C[S-].N#C[S-].[Co] | 16.4% | 15.1% | 13.8% | 19.4% | 29.7% |  |
| O=C(c1ccccc1O)N1CCCCC1 | 32.1% | 25.2% | 13.9% | 16.6% | 11.3% |  |
| O=C1c2ccccc2OC(Cl)(c2ccccc2)C1Cl (centres undefined) | -15.1% | -2.4% | -21.8% | 22.7% | 2% |  |
| O=C(Nc1ccccc1Br)c1ccc(F)cc1 | -0.9% | 3.1% | -18.4% | 14.8% | 14.6% |  |
| Nc1cccc(SC2CC(=O)N(c3ccc4c(c3)OCO4)C2=O)c1 (centres undefined) | 90.4% (active) | 92.8% (active) | 79.2% (active) | 91.7% (active) | 85.3% (active) |  |
| CN(C)CCCc1cccc2[nH]c3c(c12)CN(C)CC3 | 22% | -5% | 7.85% | 7.45% | -26% |  |
| Fc1ccc(-c2cc(-c3cc(-c4ccc(F)cc4)n[nH]3)[nH]n2)cc1 | 20.6% | 9.2% | 6.6% | 9.4% | 32.1% |  |
| O=c1[nH]c2ccccc2c(O)c1/C=N/C(=S)NCc1ccccc1 | -23.1% | -23.8% | 0.2% | 0.7% | -37.2% |  |
| O=C(Oc1c(Cl)cc(Cl)cc1C=Nc1ccc(Cl)cc1)c1ccccc1 | 67.1% | 71.4% (active) | 42.4% | 58.2% | 83.9% (active) |  |
| O=C(c1ccccc1)C(C(c1ccc(Cl)cc1)N1CCOCC1)N1CCOCC1 (centres undefined) | 5.15% | 2.75% | 19.9% | 10.7% | 7.65% |  |
| CCC(C)C/C(C)=N\NC(N)=O (centres undefined) | 1.75% | 0.1% | 9.2% | -4.75% | 6.25% |  |
| O=C(Oc1ccc(Cl)cc1)c1ccccc1 | 25.3% | -2.1% | 2.25% | -7.75% | -25.6% |  |
| C[N+](C)(C)CCCCCc1c2nc(c(CCCCC[N+](C)(C)C)c3ccc([nH]3)c(CCCCC[N+](C)(C)C)c3ccc([nH]3)c(CCCCC[N+](C)(C)C)c3nc1C=C3)C=C2 | 19.6% | 3.85% | 3.8% | 26.4% | 85.2% (active) |  |
| CCc1cccc(Nc2ccccc2C(=O)O)c1 | 42% | 25.2% | -26.6% | -2.05% | -2.2% |  |
| O=C(O)c1ccc(C(=O)c2ccccc2)c(C(=O)O)c1 | -4.05% | -1.8% | -8.7% | -62.9% | -17.4% |  |
| O=C(Nc1cc2c(cc1[N+](=O)[O-])-c1c(F)cccc1C2)C(F)(F)F | 9.8% | 1.4% |  | 4.9% | 2.15% | 8.25 |
| COc1cc(-c2oc3c(OC)c(OC)cc(O)c3c(=O)c2OC)ccc1O | 11.7% | -8.1% | -5.3% | -9.05% | -0.05% |  |
| NCCNC(=O)Cc1cccc2ccccc12 | -21.1% | -48% | 3.6% | -36.5% | -3.05% |  |
| CC1=C(C(=O)Nc2ccccc2C)C(c2ccc(C3C(C(=O)Nc4ccccc4C)=CNC=C3C(=O)Nc3ccccc3C)cc2)C(C(=O)Nc2ccccc2C)=C(C)N1 | 29.3% | 44.8% | 21% | 50.4% | 46% |  |
| CC(C(=O)c1ccccc1)C(O)(C(F)(F)F)C(F)(F)F (centres undefined) | -5.15% | 2.6% | -24.4% | -0.85% | -9.05% |  |

| SMILES | growth inhibition [1] | growth inhibition [2] | growth inhibition [3] | growth inhibition [4] | growth inhibition [5] | growth inhibition [6] [%] |
| --- | --- | --- | --- | --- | --- | --- |
| COc1ccc(-c2nnc3cc(C)n4nnnc4n23)cc1OC | 5.3% | 5.55% | 9.1% | 11.6% | 16.2% |  |
| O=C1OC(/C=C/c2ccccc2)=NC/1=C\c1ccccc1O | 16.1% | 8.6% | 23.4% | 0.7% | 6.6% |  |
| CC1(C)OC(=O)C(=Cc2cccc3ccc4ccccc4c23)C(=O)O1 | 31.9% | 18.3% | -17.1% | 40.7% | 40.6% |  |
| CC(=O)NNc1nc(C)c(C(/C=C/c2ccccc2O)=N/NC(=O)c2ccncc2)s1 | 6.9% | 5.5% | 26.6% | 17.5% | 22.2% |  |
| O=C(Cl)N(C1CCCCC1)C1CCCCC1 | -19% | -8.8% | -10.9% | 2.35% | -12.9% |  |
| O=[N+]1C=CC(=NN=c2ccn([O-])cc2)C=C1 | 33.9% | 15.5% | 14.6% | 8% | 26.9% |  |
| CCCCN(CCCC)C(=O)OCC | 30.2% | 8.3% | 12.4% | 19.2% | 14.5% |  |
| CC(C)(C)C(C(N)=O)C(C)(C)C | 4.4% | 2.6% | 14.4% | 10.8% | -19.6% |  |
| Nc1nnc(-c2cccc(-c3nnc(N)o3)c2)o1 | -13.5% | -24.6% | -41.4% | -6.5% | -15.1% |  |
| CCCCCCCCC1CCC(=O)O1 (centres undefined) | 19.8% | 1.8% | 7.45% | 7.25% | 9% |  |
| NC(=O)C1=C(O)C(=O)NC1=O | 1.6% |  | -29.8% | 7.05% | -5.1% | 8.9 |
| CC1=CC(=O)CC(C)(C)C1(O)/C=C/C(C)=C/C(=O)O (centres undefined) | -11.6% |  | -37% | -41.7% | 5.1% | -56 |
| NCCN(Cc1ccccc1)C1CC1 | 5.4% |  | 15.3% | -16.2% | -1.05% | 9.35 |
| CCOCC(=O)N[C@H]1CCc2cc(OC)c(OC)c(OC)c2-c2ccc(OC)c(=O)cc21 | 9.45% |  | -2.6% | 9.35% | 4% |  |
| CCOC(=O)C1(F)S(=O)(=O)OCCOS1(=O)=O | -12.9% |  | -18.4% | 6.3% | -9.8% | -11.4 |
| O=C(c1ccccc1)c1ccccc1O | -16.6% |  | 6.95% | 10.7% | 2.9% | 11.4 |
| CCOC(=O)C(=O)NC12CC3CC(CC(C3)C1)C2 | -16.9% |  | -4.45% | 24.8% | -8.3% | 1.5 |
| O=S(=O)(O)C(O)C(F)(F)C(F)(F)C(F)(F)F (centres undefined) | 16.2% |  | -37.8% | -30.6% | 19.9% | 22.9 |
| O=S(O)c1cc(Cl)c(O)c(Cl)c1 | -7.1% |  | -37.5% | -5.1% | -2.75% | -7.05 |
| CCCC(=O)Oc1ccc(Cl)cc1C | -2.3% |  | -57.6% | -13.6% | -3.85% | 2.85 |
| C/C(CCc1ccccc1Br)=N/NC(N)=O | -11.1% |  | -34.4% | 2.6% | -11.3% | -8.55 |
| CCCC(SCCO)C(CC)CSCCO (centres undefined) | -16.8% |  | -14.5% | 13.1% | 5.7% | 2.65 |
| C/C(CC(=O)Nc1ccc(C)cc1C)=N/N=C(N)N | -10.8% |  | 15.4% | -17.7% | -17.1% | -15.2 |
